# Inconclusive results are not listed. Unmarked numbers belong to inactive results. Activity calls are given as the source filed them. Calls come from the whole dose curve; as a rule, active = well fitted activation curve with a large enough effect; inconclusive = small, poorly fitted or top-dose-only effect; inactive = no such curve, though single readings can be large or run the other way.
# Test: qHTS assay for re-activators of p53 using a Luc reporter: Hit Validation; note: nearly all actives have a fitted effect of over 75% in size; for activation: 0% is about no effect
# Conditions: p53-responsive luciferase reporter cells, luminescence, H1299 line expressing heat-sensitive Ala138Val p53; series mostly up to 46.1 µM; activation: at the top concentration
# Method in brief: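 H1299 (p53-null) cells stably carrying p53-A138V and a BP100-luciferase reporter, 1000 cells/well, treated 24 h at 37 deg C. Compounds at several concentrations, 1:5 dilution; nocodazole control; luminescence read after 10 min with detection reagent.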
# Potency is the fitted concentration of half-maximal effect.
Compound,activation,Potency
O=C(NCc1ccc(-c2nc3ccccc3s2)cc1)c1cc2ccccc2o1,-4.17%,
Clc1ccc(OCc2nc(-c3ccccn3)no2)c(Br)c1,,1030 nM (active)
N#CC1=C(N)N2C(=C(C#N)C13CCCCC3)SC1CCCCC12O (stereo not drawn),-17.2%,
Cc1ccc(OC(=O)c2cccc(S(=O)(=O)N3CCCC3)c2)c(-n2nc3ccccc3n2)c1,,3660 nM (active)
C/C(=N\NC(=O)c1cccc(Br)c1)c1ccccn1,,9200 nM (active)
Clc1ccccc1Nc1nc2ccccc2o1,,5170 nM (active)
N#C/C(Cn1c[n+](NC(=O)Nc2ccccc2)cn1)=N/O,33.3%,
COC(=O)CSc1nc2cc(OC)ccc2cc1C#N,,9200 nM (active)
CC(C)C(=O)Nc1ccc(-c2nc3cccnc3o2)cc1,,366 nM (active)
NC(=O)c1ccc(-n2c(CCC(=O)O)ccc2-c2cccs2)cc1,-8.33%,
O=C(NNC(=O)c1ccc(Cl)cc1Cl)c1ccncc1,-28.8% [at 9.22 µM],
Cc1ccc(S(=O)(=O)CNC(=O)c2ccccc2)cc1,-11.5%,
O=C(N/N=C\c1cc(Cl)ccc1O)c1ccc(S(=O)(=O)N2CCCCC2)cc1,31.2%,
CCN(CC)c1ccc(NC(=O)CN2CCN(CC(=O)Nc3ccccc3F)CC2)cc1,5.21%,
COc1ccc2oc(C(=O)OCC(=O)NCCN3C(=O)CSC3=O)c(C)c2c1,-18.8%,
COc1ccc2cnn(CCOc3ccccc3)c(=O)c2c1OC,,1030 nM (active)
O=C(/C=C/Nc1ccccc1C(=O)O)c1cccs1,-83.9%,
Cc1ccc2c(c1)sc1nc(=O)n(-c3cccc(Cl)c3)c(=O)n12,,8200 nM (active)
O=C(COC(=O)c1cn(-c2ccccc2)nc1-c1ccc(F)cc1)Nc1ncc(Cl)cc1Cl,21.9%,

Compound,activation,Potency
COc1ccc2cc3c(N)nn(C(=O)c4ccc(Cl)c([N+](=O)[O-])c4)c3nc2c1,-10.9%,
COc1ccc(/C=N/Nc2nncc3ccccc23)cc1,,73.1 nM (active)
Cc1cccc(NC(=O)/C=C/c2ccc([N+](=O)[O-])s2)c1,-39.1%,
O=C(C1CCCN1S(=O)(=O)c1ccc(Cl)cc1)N1CCOCC1 (stereo not drawn),-4.17%,
CSCCC(NC(=O)c1ccc(Cl)cc1Cl)C(=O)N1CC(C)OC(C)C1 (stereo not drawn),-22.9%,
CCCCC(=O)NC(c1ccc(Cl)cc1Cl)c1ccc2cccnc2c1O (stereo not drawn),,20600 nM (active)
NC(=O)c1cc2ccc(O)cc2oc1=Nc1ccccc1,-2.08%,
Cc1cc(/C=N/Nc2ncnc(N)c2[N+](=O)[O-])c(C)n1-c1ccccc1,,92 nM (active)
CNc1ccc(/C=C/C(=O)c2ccc(C)cc2)cc1[N+](=O)[O-],15.1%,
Cc1cc(C(=O)Cn2nnc3ccccc3c2=O)c(C)n1Cc1cccs1,,259 nM (active)
CCN(CC)C(=O)CNC(=S)N(CCCN1CCOCC1)Cc1cccs1,-10.4%,
O=C(/C=C/c1ccco1)Nc1ccc2nn(-c3ccccc3)nc2c1,22.4%,
COc1ccc(-c2cc(C(F)(F)F)nc(-n3ccnc3C)n2)cc1,-38%,
CCc1ccc2[nH]c(=O)c(CN(CCN3CCCC3)C(=O)NC3CCCCC3)cc2c1,4.17%,
COc1ccc([N+](=O)[O-])cc1NC(=O)CSCc1ccc(Br)cc1,-26%,
CCN1C(=S)SC(=O)C1=C1C=C(C)N(CCO)C(C)=C1,,1300 nM (active)
O=C(Nc1cnc2ccccc2c1)C1COc2ccccc2O1 (stereo not drawn),,9200 nM (active)
CN(C)c1ccc(C(=O)Nc2nc3c(s2)CCCC3)cc1,,82 nM (active)
Cc1ccc(C(=O)c2cc([N+](=O)[O-])ccc2N2CCCCC2)cc1C,-17.7%,
